Records with an inconclusive call do not appear. The source made the active and inactive calls. Rule for the calls, unless noted: active = hit-call score of the fitted dose curve at least 0.9, where 1 is the maximum; inconclusive = response in the unintended direction; inactive = score below 0.9.

As usually defined, the AC50 is the concentration at which the activity in the assay is half-maximal.

A short description of test [1]: TOX21_p53_BLA_p2_viability: Viability Assessment in the Tox21 HCT-116 p53 Agonism Beta-lactamase Assay, Phase 2 (AID 2283591).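 Note: actives lower the ATP signal meaning cytotoxicity.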 In a few lines: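 Cytotoxicity readout: CellTiter-Glo ATP luminescence, 30 min at room temperature, after the beta-lactamase read. Cells were HCT116 exposed 16 h at 37C to compounds pin-transferred at 217-fold dilution from DMSO stocks.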

The target of test [2] is Cellular tumor antigen p53 (Homo sapiens) (UniProt P04637). The test can be described thus: TOX21_p53_BLA_p2_ratio: Tox21 HCT-116 p53 Agonism Beta-lactamase Assay, Ratio, Phase 2 (AID 2283592). In a few lines:
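First, HCT116 reporter cells settle for 5 h at 37C. Next, DMSO compound solutions are pinned in (217-fold dilution) and left 16 h. Finally, CCF4-AM substrate is loaded 2 h at room temperature and the 460/530 nm ratio read.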

The nature of test [3]: TOX21_p53_BLA_p3_viability: Viability Assessment in the Tox21 HCT-116 p53 Agonism Beta-lactamase Assay, Phase 3 (AID 2283593).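 Note: cells exposed to compound for 16 h before reading.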 In a few lines: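 Cellular ATP was quantified by CellTiter-Glo luminescence, read after 30 min at room temperature. Beforehand, HCT116 cells (4000/well) received compound 5 h post-seeding, 217-fold diluted from DMSO, then incubated 16 h at 37C.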
The nature of test [4]: TOX21_p53_BLA_p4_viability: Viability Assessment in the Tox21 HCT-116 p53 Agonism Beta-lactamase Assay, Phase 4 (AID 2283597).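 Note: hits lower the luminescence signal meaning cytotoxicity.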 In a few lines:
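4000 HCT116 cells per well; 5 h attachment; compounds from DMSO, 217-fold dilution; 16 h at 37C. Then CCF4-AM, 2 h RT, followed by CellTiter-Glo, 30 min RT, luminescence. Decrease = cytotoxicity.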

Test [5] addresses Cellular tumor antigen p53 (Homo sapiens) (UniProt P04637). Nature of the test: TOX21_p53_BLA_p5_ratio: Tox21 HCT-116 p53 Agonism Beta-lactamase Assay, Ratio, Phase 5 (AID 2283599). An outline of the steps: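 Beta-lactamase reporter ratio (blue 460 nm over green 530 nm, 405 nm excitation) after 2 h CCF4-AM loading, in HCT-116 cells exposed 16 h at 37 C to compounds pinned at 217-fold dilution. Increases relative to DMSO baseline scored.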

Test [6] in a line: TOX21_p53_BLA_p5_viability: Viability Assessment in the Tox21 HCT-116 p53 Agonism Beta-lactamase Assay, Phase 5 (AID 2283600). In a few lines:
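Decreased CellTiter-Glo luminescence denotes lost viability. Exposure: 16 h at 37C, 5% CO2, with compounds from DMSO stocks diluted 217-fold in wells of 4000 cells.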

Test [7] addresses Cellular tumor antigen p53 (Homo sapiens) (UniProt P04637). Nature of the test: TOX21_p53_BLA_p4_ratio: Tox21 HCT-116 p53 Agonism Beta-lactamase Assay, Ratio, Phase 4 (AID 2283601). An outline of the steps: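 Signal is the blue/green (460nm/530nm) ratio of cleaved versus uncleaved CCF4-AM substrate, read after 2 h substrate loading. Cells were HCT116 carrying the p53-responsive beta-lactamase reporter, dosed 16 h at 37C, 5% CO2; CellTiter-Glo measured in parallel.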

In test [8] the target is PGR (gene 5241) (UniProt P06401). The test can be described thus: TOX21_PR_BLA_Followup_Antagonist_ratio: Tox21 HEK293 Progesterone Receptor (PR) Antagonism Beta-lactamase Follow-Up Assay, Ratio (AID 2283934).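 Note: PR-UAS-bla HEK293T cells stimulated with 1 nM R5020 agonist for 16 hr.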 In a few lines:
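Measured in PR-UAS-bla HEK293T cells co-treated with compound and 1 nM promegestone for 16 hr; beta-lactamase ratio read after 2 h FRET substrate loading, with parallel CellTiter-Glo cytotoxicity.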

A short description of test [9]: TOX21_PR_BLA_Followup_Antagonist_viability: Viability Assessment in the Tox21 HEK293 Progesterone Receptor (PR) Antagonism Beta-lactamase Follow-Up Assay (AID 2283936).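 Note: cells exposed to compound with R5020 agonist for 16 h; hits lower the luminescence signal meaning cytotoxicity.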 An outline of the steps:
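PR-UAS-bla HEK293T cells in medium with 2% charcoal-stripped FBS were treated with compounds plus R5020 for 16 hr at 37C. After the beta-lactamase read, CellTiter-Glo was added to the same wells and luminescence read after 30 min at room temperature.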

Test [10] addresses PGR (gene 5241) (UniProt P06401). The test can be described thus: TOX21_PR_LUC_Followup_Agonist: Tox21 HEK293 Progesterone Receptor (PR) Agonism Luciferase Follow-Up Assay (AID 2283937; active = hit-call score of the fitted dose curve at least 0.9, where 1 is the maximum; inactive = score below 0.9). An outline of the steps: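 In HEK293 cells stably expressing PR-A with a luciferase reporter, compounds were incubated 16 h at 37C, and induced luminescence was quantified with ONE-Glo, multiplexed with cell viability.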

A short description of test [11]: TOX21_PR_LUC_Followup_Antagonist_viability: Viability Assessment in the Tox21 HEK293 Progesterone Receptor (PR) Antagonism Luciferase Follow-Up Assay (AID 2283940). In a few lines:
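Loss of CellTiter-Glo ATP signal indicates cytotoxicity in HEK293-PR-A-luc cells grown in 10% charcoal-stripped FBS medium, seeded 3,000 per well and incubated 16 h with compound at 37C.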

A short description of test [12]: TOX21_PR_LUC_Followup_Agonist_viability: Viability Assessment in the Tox21 HEK293 Progesterone Receptor (PR) Agonism Luciferase Follow-Up Assay (AID 2283941).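 Note: loss of signal means cytotoxicity so actives lower viability.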 In a few lines:
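Seeding: HEK293-PR-A-luc, 3,000 cells/well, 5 h at 37C. Treatment: compound in DMSO, 16 h, 37C. Read: CellTiter-Glo ATP luminescence, signal loss taken as lower viability.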

Sequence of Cellular tumor antigen p53 (Homo sapiens) (P04637 whole entry, looked up): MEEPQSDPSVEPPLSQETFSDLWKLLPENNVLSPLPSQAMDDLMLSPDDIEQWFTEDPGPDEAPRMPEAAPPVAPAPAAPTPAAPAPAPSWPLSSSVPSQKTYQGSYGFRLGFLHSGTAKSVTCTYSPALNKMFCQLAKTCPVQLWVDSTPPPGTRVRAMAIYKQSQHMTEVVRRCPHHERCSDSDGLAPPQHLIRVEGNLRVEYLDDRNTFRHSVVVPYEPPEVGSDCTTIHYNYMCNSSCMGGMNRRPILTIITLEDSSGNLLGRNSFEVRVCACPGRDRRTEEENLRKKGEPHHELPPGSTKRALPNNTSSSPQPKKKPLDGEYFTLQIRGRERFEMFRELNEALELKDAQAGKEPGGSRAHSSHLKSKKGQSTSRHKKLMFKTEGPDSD
Sequence of PGR (gene 5241) (P06401 whole entry, looked up): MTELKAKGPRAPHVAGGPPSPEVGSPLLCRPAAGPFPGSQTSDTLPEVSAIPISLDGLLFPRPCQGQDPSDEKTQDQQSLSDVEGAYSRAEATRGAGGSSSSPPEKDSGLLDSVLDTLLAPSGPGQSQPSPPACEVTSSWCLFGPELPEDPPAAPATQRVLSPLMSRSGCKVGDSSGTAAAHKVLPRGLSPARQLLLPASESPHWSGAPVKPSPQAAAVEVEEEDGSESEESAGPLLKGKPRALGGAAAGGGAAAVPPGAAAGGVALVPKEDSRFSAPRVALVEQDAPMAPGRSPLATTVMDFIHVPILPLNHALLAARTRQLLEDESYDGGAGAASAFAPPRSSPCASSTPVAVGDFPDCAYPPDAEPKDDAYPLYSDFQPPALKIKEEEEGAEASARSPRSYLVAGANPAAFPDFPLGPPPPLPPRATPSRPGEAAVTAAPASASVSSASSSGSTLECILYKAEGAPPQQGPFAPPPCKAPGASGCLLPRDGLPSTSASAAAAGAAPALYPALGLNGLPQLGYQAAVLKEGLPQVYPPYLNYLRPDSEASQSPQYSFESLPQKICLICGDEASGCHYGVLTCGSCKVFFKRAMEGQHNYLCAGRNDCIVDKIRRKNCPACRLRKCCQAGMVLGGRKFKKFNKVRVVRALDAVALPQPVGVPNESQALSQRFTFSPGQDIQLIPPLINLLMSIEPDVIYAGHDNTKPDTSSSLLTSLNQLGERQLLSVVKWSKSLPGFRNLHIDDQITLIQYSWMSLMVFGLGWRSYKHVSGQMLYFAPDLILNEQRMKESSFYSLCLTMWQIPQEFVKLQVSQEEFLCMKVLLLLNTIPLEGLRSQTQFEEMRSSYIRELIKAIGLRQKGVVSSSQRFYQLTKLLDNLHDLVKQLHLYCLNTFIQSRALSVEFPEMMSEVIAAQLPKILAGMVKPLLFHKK

Consider `CN1[C@@H]2CC[C@H]1CC(OC(=O)c1cc(Cl)cc(Cl)c1)C2` (stereo partly drawn), for which the call in [1], in test [2], in [3], in [4], in test [5] and in [6] was inactive. For the same compound, the outcome in test [7] was inactive.
`CC(=O)OC1(c2ccccc2)CCN(CCc2ccccc2)CC1`: the compound was called inactive in [1], in test [2], in [3], in [4] and in test [7].
With `O=[N+]([O-])c1ccc2ccc3cccc4ccc1c2c34`, the compound was called inactive in test [1], in [2], in test [3], in [5], in test [6] and in test [7]. For the same compound, the compound was called inactive in [9], in test [10], in test [11] and in [12]. Moreover, the AC50 in test [8] was 12.2 µM (active).

The values are drawn from PubChem BioAssay (EPA / NIEHS).
